We go through 19 compounds from PubChem BioAssay.

Assay [1] can be described thus: circadian clock period modulators, cell-based, LOPAC library, luminescence reporter (AID 2774).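 Further: values are relative to mean of DMSO wells on each plate.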 Conditions: circadian reporter cells, at 7 µM, actives lie on both sides.
For assay [2], the system named is Hepatitis C virus NS3 helicase. Put plainly: HCV NS3 helicase inhibitors, primary screen, biochemical, fluorescence polarization, LOPAC1280 library (AID 687035; in the data active means inhibition above about 37%). The note with it: Purified HCV NS3 helicase, Cy5-dT15 ssDNA binding fluorescence polarization; stronger effect = higher value; concentration not given here. For orientation: Polarisation of emitted light reports the rotation of a fluorescent probe.

Assay [3] in a line: Cy5 fluorescence quenching or enhancement artefacts, artefact control for HCV NS3 helicase inhibitor project, biochemical, LOPAC1280 (AID 687037). The note with it: Cy5-DNA-NS3h complex fluorescence interference counterscreen. For orientation: A counterscreen serves to expose hits that act by an unwanted route or on another target.
Assay [4] in a line: sensitizers of A549 cells to miR-34 induction, primary screen, imaging, A549 dox-inducible miR-34, nuclei and caspase counts (AID 1347080;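 active means compounds whose cell count with miR-34 switched on is under 0.7 times the count with it off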). The note with it: A549 miR-34 inducible, Hoechst nuclei count, 48 h.
Assay [5] in a line: phospholipid biosynthesis inhibitors in animal cells, primary screen, cell-based, LOPAC library, screen 4 (AID 1347384). The note with it: phospholipid biosynthesis inhibition screen, at 10 µM.
Assay [6] is described as follows: viability rescue of complex I mutant cybrids, primary screen, cell-based, galactose medium, ATP luminescence (AID 1645843;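 active means z-score of at least 1.8 in each of two replicates, scored against plate mean and spread of sample wells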;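 further: positive z means more ATP and so rescue of galactose-driven cybrid death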). The note with it: complex I mutant cybrid cells, 72 h, stronger effect = higher value.
The mark [7] stands for this setting: stronger effect = lower value, cell number ratio, induced over uninduced.
The mark [8] stands for this setting: measured here: relative caspase fold change +Dox/-Dox.
Where [9] appears, read: measured here: total cells with miR-34 induction, stronger effect = lower value.
[10] abbreviates: measured here: total cells without miR-34 induction.

SMILES strings stand for the structures. Activity calls are given as the source filed them. Unless noted, how the calls were made is not given here.

One may read the inhibition as the relative decrease from the control value, in per cent.

Take `Oc1ccccc1O`: in assay [1], the period change was -0.735 h (inactive). Besides, the inhibition in assay [2] was -1% (inactive). Also, in assay [3], the fluorescence ratio (interference) is 1 (inactive). Also, the fold change is 1.03 (inactive) in assay [4] (setting [7]) and 1.8 in assay [4] (setting [8]). The cell count in assay [4] (setting [9]) stood at 7780; in assay [4] (setting [10]), 7580. Moreover, the result in assay [5] was inactive. Besides, the z-score in assay [6] was -1.42 (inactive).

For `CC(=O)N[C@@H](Cc1c[nH]c2ccccc12)C(=O)OCc1cc(C(F)(F)F)cc(C(F)(F)F)c1`, the period change in assay [1] is 0.005 h (inactive). Also, the inhibition in assay [2] is -3% (inactive). In addition, in assay [3], the fluorescence ratio (interference) was 0.9 (inactive). Further, the fold change is 1.03 (inactive) in assay [4] (setting [7]) and 1.8 in assay [4] (setting [8]). Besides, the cell count in assay [4] (setting [9]) came to 9980; in assay [4] (setting [10]) it was 9690. The compound was called inactive in assay [5]. Further, the z-score in assay [6] is -0.03 (inactive).

Consider `Cc1nc(N=Nc2ccc(C(=O)O)cc2)c(COP(=O)(O)O)c(C=O)c1O`, for which the period change in assay [1] was -0.16 h (inactive). Moreover, in assay [2], the inhibition was 43% (active). The fluorescence ratio (interference) in assay [3] is 1 (inactive). Further, the fold change in assay [4] (setting [7]) was 1.04 (inactive); in assay [4] (setting [8]) it was 0.656. The cell count in assay [4] (setting [9]) was determined as 10100; in assay [4] (setting [10]), 9680. Further, the result in assay [5] was inactive. For the same compound, the z-score in assay [6] is 0.49 (inactive).

For `c1cnc2c(c1)ccc1cccnc12`, in assay [1], the period change is 0.09 h (inactive). For the same compound, in assay [2], the inhibition was -3% (inactive). Further, the fluorescence ratio (interference) in assay [3] was 1 (inactive). The fold change is 0.996 (inactive) in assay [4] (setting [7]) and 2.62 in assay [4] (setting [8]). The cell count in assay [4] (setting [9]) came to 2190; in assay [4] (setting [10]) it was 2200. The call in assay [5] was inactive. Also, in assay [6], the z-score was -1.21 (inactive).

Regarding `Cc1ccccc1/C=C/C1=NCCN1`, the period change in assay [1] is -0.13 h (inactive). In assay [2], the inhibition was -5% (inactive). In addition, the fluorescence ratio (interference) in assay [3] is 1 (inactive). The fold change in assay [4] (setting [7]) is 1.01 (inactive); in assay [4] (setting [8]) it was 0.996. Moreover, the figures for the cell count in assay [4] (setting [9]) and in assay [4] (setting [10]) were 7710 and 7640, respectively. In addition, the compound was classed as inactive in assay [5]. Besides, the z-score in assay [6] is -1.06 (inactive).

For the compound `N.N.O=C(O)C1(C(=O)O)CCC1.[Pt+2]`, the period change in assay [1] was 0.07 h (inactive). For the same compound, the inhibition in assay [2] was -3% (inactive). The fluorescence ratio (interference) in assay [3] was 1 (inactive). Besides, the fold change in assay [4] (setting [7]) was 1.04 (inactive); in assay [4] (setting [8]), 1.42. Moreover, the values for the cell count in assay [4] (setting [9]) and in assay [4] (setting [10]) were 6330 and 6070, respectively. Further, the compound was classed as inactive in assay [5]. Further, in assay [6], the z-score is -0.53 (inactive).

Regarding `C=CCN1CCc2c(cc(O)c(O)c2Cl)C(c2ccccc2)C1` (stereo unspecified), in assay [1], the period change is 0.25 h (inactive). The inhibition in assay [2] was -4% (inactive). The fluorescence ratio (interference) in assay [3] is 1 (inactive). Moreover, the fold change is 1.02 (inactive) in assay [4] (setting [7]) and 1.32 in assay [4] (setting [8]). The cell count in assay [4] (setting [9]) was found to be 7830; in assay [4] (setting [10]) it was 7660. Besides, the result in assay [5] was inactive. Also, in assay [6], the z-score is -0.925 (inactive).

As to `COc1ccc(NC(=O)/C=C/c2ccc(Cl)cc2)cc1`, the period change in assay [1] is -0.055 h (inactive). Moreover, the inhibition in assay [2] was -2% (inactive). The fluorescence ratio (interference) in assay [3] is 1 (inactive). Also, the fold change is 1.13 (inactive) in assay [4] (setting [7]) and 0.89 in assay [4] (setting [8]). In addition, the cell count was 7420 in assay [4] (setting [9]) and 6550 in assay [4] (setting [10]). In addition, the outcome in assay [5] was inactive. Moreover, in assay [6], the z-score is 0.42 (inactive).

As for `COc1ccccc1N1CCN(CCCNc2c(C)c(=O)n(C)c(=O)n2C)CC1`, the period change in assay [1] is -0.1 h (inactive). Also, the inhibition in assay [2] is -5% (inactive). The fluorescence ratio (interference) in assay [3] was 1 (inactive). The fold change in assay [4] (setting [7]) is 0.886 (inactive); in assay [4] (setting [8]) it was 2.76. Also, the cell count in assay [4] (setting [9]) came out at 8920; in assay [4] (setting [10]) it was 10100. For the same compound, the outcome in assay [5] was inactive. In addition, the z-score in assay [6] is 0.025 (inactive).

For the compound `OCC1NCC(O)C(O)C1O` (stereo unspecified), the period change in assay [1] is 0.035 h (inactive). In assay [2], the inhibition was -2% (inactive). For the same compound, the fluorescence ratio (interference) in assay [3] was 1 (inactive). Besides, the fold change was 0.93 (inactive) in assay [4] (setting [7]) and 1.34 in assay [4] (setting [8]). For the same compound, the results for the cell count in assay [4] (setting [9]) and in assay [4] (setting [10]) were 9950 and 10700, respectively. For the same compound, in assay [5], the compound was called inactive. The z-score in assay [6] was -0.145 (inactive).

As for `Nc1ccc(CCNc2ncnc3c2ncn3C2OC(CO)C(O)C2O)cc1` (stereo unspecified), the period change in assay [1] was 0.215 h (inactive). The inhibition in assay [2] is -1% (inactive). The fluorescence ratio (interference) in assay [3] was 1 (inactive). Moreover, the results for the fold change in assay [4] (setting [7]) and in assay [4] (setting [8]) were 1.01 (inactive) and 1.75, respectively. For the same compound, the cell count in assay [4] (setting [9]) amounted to 10600; in assay [4] (setting [10]) it was 10500. For the same compound, the call in assay [5] was inactive. Besides, the z-score in assay [6] is 0.795 (inactive).

Consider `C=C/C(C)=C/[C@@]1(C)SC(=O)C(C)=C1O`, for which the period change in assay [1] is -0.02 h (inactive). Also, the inhibition in assay [2] is -4% (inactive). Besides, the fluorescence ratio (interference) in assay [3] was 1 (inactive). The fold change was 1.05 (inactive) in assay [4] (setting [7]) and 1.19 in assay [4] (setting [8]). Moreover, the figures for the cell count in assay [4] (setting [9]) and in assay [4] (setting [10]) were 10800 and 10300, respectively. Also, the call in assay [5] was inactive. In assay [6], the z-score was 0.66 (inactive).

In the case of `CCCOC(=O)c1c(-c2ccccc2)nc(CC)c(C(=O)SCC)c1CCC`, the period change in assay [1] is -0.02 h (inactive). Further, the inhibition in assay [2] was -3% (inactive). The fluorescence ratio (interference) in assay [3] was 1 (inactive). Besides, the results for the fold change in assay [4] (setting [7]) and in assay [4] (setting [8]) were 1.01 (inactive) and 0.935, respectively. The cell count in assay [4] (setting [9]) turned out to be 9020; in assay [4] (setting [10]), 8910. The compound was called inactive in assay [5]. Moreover, in assay [6], the z-score is -1.19 (inactive).

With `CCCCCCCCCCCCCCSCC(=O)O`, in assay [1], the period change is -0.08 h (inactive). In assay [2], the inhibition is -2% (inactive). In assay [3], the fluorescence ratio (interference) was 1 (inactive). The fold change in assay [4] (setting [7]) was 0.985 (inactive); in assay [4] (setting [8]), 1.37. The cell count was 9840 in assay [4] (setting [9]) and 9990 in assay [4] (setting [10]). Moreover, the call in assay [5] was inactive. In assay [6], the z-score is -0.24 (inactive).

As for `Cn1ccnc1`, the period change in assay [1] is 0.39 h (inactive). In assay [2], the inhibition is -2% (inactive). Further, in assay [3], the fluorescence ratio (interference) is 0.9 (inactive). In addition, the fold change in assay [4] (setting [7]) was 1.1 (inactive); in assay [4] (setting [8]), 0.769. Moreover, the cell count in assay [4] (setting [9]) turned out to be 11100; in assay [4] (setting [10]), 10000. For the same compound, in assay [5], the compound was called inactive. Besides, the z-score in assay [6] was 0.675 (inactive).

Turning to `Cc1cc(NC(=O)Nc2ccc3c(ccn3C)c2)sn1`, the period change in assay [1] is -0.055 h (inactive). Further, the inhibition in assay [2] was -1% (inactive). Moreover, the fluorescence ratio (interference) in assay [3] was 0.9 (inactive). Besides, the fold change is 1.07 (inactive) in assay [4] (setting [7]) and 1.78 in assay [4] (setting [8]). For the same compound, the cell count in assay [4] (setting [9]) worked out at 9080; in assay [4] (setting [10]), 8470. Moreover, in assay [5], the call was inactive. Further, in assay [6], the z-score was 0.19 (inactive).

As for `COc1ccc2c(c1)c(CC(=O)O)c(C)n2C(=O)c1ccccc1`, the period change in assay [1] is 0.15 h (inactive). Also, the inhibition in assay [2] was -2% (inactive). In addition, in assay [3], the fluorescence ratio (interference) is 1 (inactive). In addition, the fold change in assay [4] (setting [7]) was 1.07 (inactive); in assay [4] (setting [8]) it was 1.77. For the same compound, the cell count in assay [4] (setting [9]) is 9380; in assay [4] (setting [10]) it was 8810. In assay [5], the compound was classed as inactive. Besides, the z-score in assay [6] is 1.18 (inactive).

Regarding `COc1cccc(C(=O)NCCN2CCN(c3ccc(Cl)cc3)CC2)c1`, in assay [1], the period change is -0.035 h (inactive). Moreover, the inhibition in assay [2] was 0% (inactive). Moreover, the fluorescence ratio (interference) in assay [3] is 1 (inactive). For the same compound, the values for the fold change in assay [4] (setting [7]) and in assay [4] (setting [8]) were 1.02 (inactive) and 1.92, respectively. The cell count in assay [4] (setting [9]) was 9900; in assay [4] (setting [10]), 9720. The call in assay [5] was inactive. For the same compound, in assay [6], the z-score was -0.845 (inactive).

On to `CC(=O)N[C@H](C(=O)O)C(C)(C)SN=O`, for which the period change in assay [1] is 0.185 h (inactive). For the same compound, the inhibition in assay [2] is -4% (inactive). For the same compound, the fluorescence ratio (interference) in assay [3] was 1 (inactive). Also, the fold change in assay [4] (setting [7]) is 1.07 (inactive); in assay [4] (setting [8]) it was 1.19. Further, the cell count in assay [4] (setting [9]) came out at 11100; in assay [4] (setting [10]) it was 10400. Also, in assay [5], the compound was classed as inactive. Also, the z-score in assay [6] was -0.22 (inactive).
